The results in this text go back to PubChem BioAssay (NCATS).

Structures are written as SMILES. Inconclusive results are not listed. Calls of active or inactive are those of the source. Unless noted, the call rests on the fitted dose curve; in most records, active means well fitted curve in the direction sought with a large enough effect; inconclusive means small, poorly fitted or top-dose-only effect, or another doubt; inactive means no such curve, though single readings can be large; an effect the other way counts as inactive or inconclusive.

For experiment [1], the target named is Transient receptor potential cation channel subfamily V member 1 (Homo sapiens) (UniProt Q8NER1). The experiment is described as follows: HTS Assay for Compounds that Act as Enhancers of the Vanilloid Receptor 1 (AID 488979). Further: 0% is about no effect. An outline of the steps: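 Calcium influx kinetics via Fluo-8 (480/520 nm) in TRPV1-expressing cells, 2000/well cultured overnight at 35.5C. Compound-alone read 3 min (agonist phase), followed by EC20 capsaicin challenge for 2 min (enhancer phase).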
Chain of Transient receptor potential cation channel subfamily V member 1 (Homo sapiens) (Q8NER1 whole entry, looked up): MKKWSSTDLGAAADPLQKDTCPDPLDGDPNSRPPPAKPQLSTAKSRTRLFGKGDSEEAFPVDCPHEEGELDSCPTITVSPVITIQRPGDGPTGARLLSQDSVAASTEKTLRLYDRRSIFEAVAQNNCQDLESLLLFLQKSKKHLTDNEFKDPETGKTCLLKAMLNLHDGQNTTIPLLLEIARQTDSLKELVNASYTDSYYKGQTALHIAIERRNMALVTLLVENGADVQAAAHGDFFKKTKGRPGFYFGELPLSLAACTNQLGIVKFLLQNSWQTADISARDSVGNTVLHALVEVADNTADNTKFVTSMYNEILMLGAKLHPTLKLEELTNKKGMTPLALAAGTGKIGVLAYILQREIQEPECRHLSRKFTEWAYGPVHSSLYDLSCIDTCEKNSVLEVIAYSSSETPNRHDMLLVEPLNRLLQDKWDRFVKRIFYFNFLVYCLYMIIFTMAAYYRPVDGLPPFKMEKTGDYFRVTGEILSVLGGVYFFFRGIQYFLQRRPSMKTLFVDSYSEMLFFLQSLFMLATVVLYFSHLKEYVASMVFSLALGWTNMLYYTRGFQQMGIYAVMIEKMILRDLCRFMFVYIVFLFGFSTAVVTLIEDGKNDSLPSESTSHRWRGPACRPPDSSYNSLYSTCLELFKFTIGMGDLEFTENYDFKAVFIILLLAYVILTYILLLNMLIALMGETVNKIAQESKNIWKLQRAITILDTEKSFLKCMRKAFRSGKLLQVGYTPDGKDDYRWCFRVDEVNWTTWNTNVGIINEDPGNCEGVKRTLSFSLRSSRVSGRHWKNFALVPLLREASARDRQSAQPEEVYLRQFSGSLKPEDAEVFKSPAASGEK

Experiment [2] concerns the target Thyrotropin receptor (Homo sapiens) (UniProt P16473). In words: qHTS Assay for Antagonists of the Thyroid Stimulating Hormone Receptor (AID 488980). Further: series mostly up to about 58 µM; 0% is about no effect. An outline of the steps:
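TSHR-transfected HEK293 cells (2000/well) in HEPES-buffered HBSS with 70 uM RO 20-1724 were stimulated with 4 nM TSH (EC80, final) in the presence of compound. cAMP was measured by HTRF competition after lysis and 30 min at RT.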

Experiment [3] concerns the target D(1A) dopamine receptor (Homo sapiens) (UniProt P21728). In words: HTS Assay for Allosteric Agonists of the Human D1 Dopamine Receptor: Primary Screen for Agonists (AID 488981). Further: 0% is about no effect. An outline of the steps:
(§1)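 Calcium flux in an inducible, force-coupled HEK293 Trex D1 line (overnight at 30 C): agonist mode is the 180 s kinetic read after compound; potentiator mode is the following 180 s read after dopamine at EC20.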

Experiment [4] has the same target. The experiment is described as follows: HTS Assay for Allosteric Agonists of the Human D1 Dopamine Receptor: Primary Screen for Potentiators (AID 488982). Further: 0% is about no effect. An outline of the steps:
as §1

Experiment [5] shares this target. The experiment is described as follows: HTS Assay for Allosteric Agonists of the Human D1 Dopamine Receptor: Primary Screen for Antagonists (AID 488983).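 Further: calcium flux response to an EC80 dopamine challenge measured with no-wash dye; on the % scale 0 is the no-effect control and ±100 the full control effect; nearly all actives have a fitted effect of over 65% in size.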 An outline of the steps:
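Calcium-flux read-out in inducible HEK293 T-REx cells expressing D1, dye-loaded 30–90 min at room temperature. Kinetic reads: 180 s after compound (agonist phase), then 180 s after an EC80 dopamine challenge.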

A short description of experiment [6]: Validation screen for small molecules that induce genotoxicity in human embryonic kidney (HEK293T) cells expressing luciferase-tagged ELG1 (AID 493106). Further: 0% is about no effect. The gist of the method:
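ELG1-luciferase reporter readout (ONE-Glo, 30 min, room temperature) after 16 hr compound treatment at 37 °C of HEK293T cells at 2,000 per well. Rising luminescence flags genotoxic stress.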

Experiment [7] deals with ATPase family AAA domain-containing protein 5 (Homo sapiens) (UniProt Q96QE3). The experiment is described as follows: Validation screen for small molecules that inhibit ELG1-dependent DNA repair in human embryonic kidney (HEK293T) cells expressing luciferase-tagged ELG1 (AID 493107).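 Further: series mostly up to about 46 µM; on the % scale 0 is the no-effect control and ±100 the full control effect; inhibitors lower the ELG1-luciferase luminescence signal; nearly all actives have a fitted effect of over 70% in size.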 An outline of the steps:
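Luciferase read-out, ONE-Glo, 30 min at room temperature, follows 16 h co-exposure at 37 C of compound and the DNA-damaging agent 5-fluorouridine. Cells: HEK293T with ELG1-luciferase fusion, 2,000 per well, DMSO as vehicle.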

Experiment [8] can be described thus: qHTS for Inhibitors of Cell Surface uPA Generation: Validation Assay (AID 493164).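 Further: RAW 264.7 macrophage cells exposed to compound for 18 h; 0% is about no effect.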 An outline of the steps: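 ATP-Lite luminescence read-out: ATP remains high when uPA activity-dependent LF translocation into the cytoplasm is blocked. RAW 264.7 cells, 18 h compound exposure at 37 C; 7-point titration, 2.45 nM to 38.3 uM final.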
Experiment [9] addresses Galactokinase (Homo sapiens) (UniProt P51570). The experiment is described as follows: qHTS Validation Assay for Inhibitors of Human Galactokinase (GALK) (AID 493189). Further: 0% is about no effect. An outline of the steps: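 GALK (5 nM) with 35 uM ATP and 100 uM galactose in HEPES pH 8.0 with MgCl2, NaCl, DTT and BSA. Reaction ran 1 h at room temperature. Residual ATP read by Kinase-Glo Plus luminescence.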

Experiment [10] in a line: Validation screen for small molecules that induce DNA re-replication in SW480 colon adenocarcinoma cells (AID 504364). Further: 0% is about no effect. An outline of the steps:
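Image-based DNA content read-out: Hoechst stain 40 min, total nuclear fluorescence intensity (ex 405 nm, em 500-530 nm) after 48 h compound exposure of 250 SW480 cells/well at 37 C, 5% CO2, versus DMSO vehicle.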

In experiment [11] the target is Peptidyl-prolyl cis-trans isomerase NIMA-interacting 1 (Homo sapiens) (UniProt Q13526). In words: qHTS Validation Assay to Find Inhibitors of Pin1 (AID 504536; active means well fitted inhibition curve with a large enough effect in the polarisation, with a control signal flat, not every such curve was filed as active; the % refers to the polarisation;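 further: 0% = full Pin1 enzyme wells and -100% = no-enzyme wells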). An outline of the steps: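 Fluorescence polarization competition: compounds (titration) displace HiFluor-488-labeled Pin1-1b peptide from Pin1 (0.3 uM final) in pH 7.5 HEPES buffer with DTT, 10 min at room temperature; %Activity normalized to no-enzyme wells, curves fitted.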
Chain of Peptidyl-prolyl cis-trans isomerase NIMA-interacting 1 (Homo sapiens) (Q13526 whole entry, looked up): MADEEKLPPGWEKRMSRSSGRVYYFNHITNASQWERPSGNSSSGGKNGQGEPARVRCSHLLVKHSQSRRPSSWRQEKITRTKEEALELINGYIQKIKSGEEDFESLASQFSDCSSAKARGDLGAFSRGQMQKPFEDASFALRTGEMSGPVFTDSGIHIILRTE
Background: Quantitative high-throughput screening tests each substance at several concentrations.

Experiment [12] concerns the target Phosphoglycerate kinase, glycosomal (Trypanosoma brucei brucei) (UniProt P07378). The experiment is described as follows: qHTS Validation Assay to Find Inhibitors of Phosphoglycerate Kinase (AID 504547).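 Further: control wells lack PGK and mark full inhibition.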 The gist of the method:
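Luminescence end-point (Kinase-Glo Plus, 10 min) after a 60 min room-temperature coupled reaction. GAPDH at 100nM final supplies 1,3-BPG to PGK. Buffer: 100mM TEA pH 7.6, 5mM MgCl2, 0.01% Tween-20. Wells lacking PGK served as controls.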

The target of experiment [13] is phosphoglycerate mutase (Leishmania major) (UniProt Q4Q090). In words: qHTS Validation Assay to Find Inhibitors of Phosphoglycerate Mutase (AID 504548). Further: series mostly up to about 58 µM; on the % scale 0 is the no-effect control and ±100 the full control effect. As to conditions: Potency: inhibition qHTS. The gist of the method: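 Luminescent end-point read-out via Kinase-GloPlus after a 10-minute development. Reaction: 1.25nM Leishmania major PGAM with substrate and compound, 45 minutes at room temperature in TEA buffer (pH 7.6) with MgCl2 and Tween-20.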
Chain of phosphoglycerate mutase (Leishmania major) (Q4Q090 1-553): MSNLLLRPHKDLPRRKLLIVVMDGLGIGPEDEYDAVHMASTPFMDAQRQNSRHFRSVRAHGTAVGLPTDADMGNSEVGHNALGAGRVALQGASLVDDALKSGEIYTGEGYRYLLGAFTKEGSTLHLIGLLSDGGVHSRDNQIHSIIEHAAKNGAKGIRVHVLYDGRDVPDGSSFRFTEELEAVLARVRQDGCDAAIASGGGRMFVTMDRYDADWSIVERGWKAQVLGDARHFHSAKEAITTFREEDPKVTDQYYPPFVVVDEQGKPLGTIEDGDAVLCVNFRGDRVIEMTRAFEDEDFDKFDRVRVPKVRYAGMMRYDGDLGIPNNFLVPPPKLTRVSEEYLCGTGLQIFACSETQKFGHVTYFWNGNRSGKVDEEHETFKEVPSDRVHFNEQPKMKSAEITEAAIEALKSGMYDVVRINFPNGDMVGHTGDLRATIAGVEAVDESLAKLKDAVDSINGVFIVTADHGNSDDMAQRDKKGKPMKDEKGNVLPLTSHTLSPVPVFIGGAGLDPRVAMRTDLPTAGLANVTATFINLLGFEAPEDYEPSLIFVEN

Experiment [14] has as its target Ubiquitin carboxyl-terminal hydrolase 1 (Homo sapiens) (UniProt O94782). In words: Inhibitors of USP1/UAF1: Pilot qHTS (AID 504865).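 Further: rhodamine fluorescence freed from ubiquitin-rhodamine substrate followed over time; top concentration of the series differs between compounds; on the % scale 0 is the no-effect control and ±100 the full control effect; nearly all actives have a fitted effect of over 35% in size.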 An outline of the steps:
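USP1/UAF1 complex at 1 nM preincubated 15 min at room temperature with compound, then Ub-Rho substrate added at 150 nM final. Fluorescence (480/540 nm) read kinetically in 50 mM HEPES pH 7.8, 0.5 mM EDTA, 1 mM TCEP, 0.1 mg/ml BSA, 0.01% Tween-20.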

The nature of experiment [15]: qHTS for Inhibitors of ATXN expression: Validation of Cytotoxic Assay (AID 588349). Further: on the % scale 0 is the no-effect control and ±100 the full control effect. An outline of the steps:
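Cytotoxicity counter-screen: ATP-based luminescent viability (CellTiter Glo) after 72 hr exposure of HEK293 cells to a compound titration at 37 degrees C.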

A short description of experiment [16]: qHTS for Inhibitors of ATXN expression: Validation (AID 588378). Further: series mostly up to about 57 µM; on the % scale 0 is the no-effect control and ±100 the full control effect; nearly all actives have a fitted effect of over 75% in size. The gist of the method: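 HEK293 cells carrying ATXN2-firefly luciferase reporter, treated with compound 24 h at 37 °C. Viability read first by CellTiter-Fluor (405/525 nm), then reporter expression by Bright-Glo luminescence; controls were a known ATXN2 expression inhibitor and a luciferase inhibitor.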

Experiment [17] in a line: Nrf2 qHTS screen for inhibitors: Validation (AID 493153; active means well fitted inhibition curve with a large enough effect in the main read-out, with a control signal flat, not every such curve was filed as active). As to conditions: Potency: luciferase luminescence; viability change: measured here: cytotoxicity max response. The gist of the method:
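Concentration-response on A549 ARE_Fluc reporter cells exposed 18-24 h at 37 C, 5% CO2. Cytotoxicity read first by CellTiter-Fluor fluorescence (Ex 405/Em 525), then Nrf2 inhibition by BugLite luminescence after 15 min.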

Experiment [18] concerns the target Thyrotropin-releasing hormone receptor (Homo sapiens) (UniProt P34981). In words: qHTS for Small Molecule Agonists and Allosteric Enhancers of Human TRH Receptor: Validation Screen for Agonists (AID 493127;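 active means calcium activation more than 3 SD above the typical response in the agonist read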;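 further: intracellular calcium rise by fluo-8 fluorescence before TRH EC20 addition; 0% is about no effect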). As to conditions: TRH receptor agonist cell assay; at 2 µM; stronger effect = higher value. An outline of the steps: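 Compound-evoked intracellular calcium release in fluo-8-loaded TRHR cells, read kinetically on FDSS (Ex 480/Em 530, 1 s/cycle) after 23 nL pintool transfer. Agonist phase preceded 10 nM TRH EC20 addition.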

Chain of Ubiquitin carboxyl-terminal hydrolase 1 (Homo sapiens) (O94782 whole entry, looked up): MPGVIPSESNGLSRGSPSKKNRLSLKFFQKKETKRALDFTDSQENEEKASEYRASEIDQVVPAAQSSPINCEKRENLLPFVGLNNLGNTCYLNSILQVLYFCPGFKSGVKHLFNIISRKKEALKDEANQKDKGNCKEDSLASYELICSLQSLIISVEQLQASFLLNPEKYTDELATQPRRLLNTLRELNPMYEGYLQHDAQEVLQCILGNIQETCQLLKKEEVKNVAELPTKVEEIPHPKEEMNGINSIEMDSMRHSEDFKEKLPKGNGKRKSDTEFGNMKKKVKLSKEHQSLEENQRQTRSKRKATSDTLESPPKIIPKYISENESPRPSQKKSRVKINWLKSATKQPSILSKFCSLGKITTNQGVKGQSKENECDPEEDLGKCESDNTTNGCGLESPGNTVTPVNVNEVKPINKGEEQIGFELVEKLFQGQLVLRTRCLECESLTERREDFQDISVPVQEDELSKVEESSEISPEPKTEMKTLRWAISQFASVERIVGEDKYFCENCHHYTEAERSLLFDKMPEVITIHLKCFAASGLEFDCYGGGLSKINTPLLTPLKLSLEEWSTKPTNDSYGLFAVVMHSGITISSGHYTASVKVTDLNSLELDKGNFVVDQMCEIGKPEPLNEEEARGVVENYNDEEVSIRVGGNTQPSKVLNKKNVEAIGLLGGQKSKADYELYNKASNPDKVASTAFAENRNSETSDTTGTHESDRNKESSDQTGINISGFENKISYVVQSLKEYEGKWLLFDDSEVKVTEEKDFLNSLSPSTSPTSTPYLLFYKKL
Chain of Phosphoglycerate kinase, glycosomal (Trypanosoma brucei brucei) (P07378 whole entry, looked up): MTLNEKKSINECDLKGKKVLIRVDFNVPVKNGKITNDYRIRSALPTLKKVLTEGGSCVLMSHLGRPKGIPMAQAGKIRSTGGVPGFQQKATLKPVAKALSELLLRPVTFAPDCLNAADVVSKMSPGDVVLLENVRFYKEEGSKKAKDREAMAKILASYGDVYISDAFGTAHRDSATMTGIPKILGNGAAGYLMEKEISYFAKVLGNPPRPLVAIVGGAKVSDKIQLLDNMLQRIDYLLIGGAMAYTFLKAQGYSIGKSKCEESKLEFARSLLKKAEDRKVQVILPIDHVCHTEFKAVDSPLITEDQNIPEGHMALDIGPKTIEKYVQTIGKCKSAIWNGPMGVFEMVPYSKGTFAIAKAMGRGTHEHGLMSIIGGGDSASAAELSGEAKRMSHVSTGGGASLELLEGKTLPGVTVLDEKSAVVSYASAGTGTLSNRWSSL
Chain of Galactokinase (Homo sapiens) (P51570 whole entry, looked up): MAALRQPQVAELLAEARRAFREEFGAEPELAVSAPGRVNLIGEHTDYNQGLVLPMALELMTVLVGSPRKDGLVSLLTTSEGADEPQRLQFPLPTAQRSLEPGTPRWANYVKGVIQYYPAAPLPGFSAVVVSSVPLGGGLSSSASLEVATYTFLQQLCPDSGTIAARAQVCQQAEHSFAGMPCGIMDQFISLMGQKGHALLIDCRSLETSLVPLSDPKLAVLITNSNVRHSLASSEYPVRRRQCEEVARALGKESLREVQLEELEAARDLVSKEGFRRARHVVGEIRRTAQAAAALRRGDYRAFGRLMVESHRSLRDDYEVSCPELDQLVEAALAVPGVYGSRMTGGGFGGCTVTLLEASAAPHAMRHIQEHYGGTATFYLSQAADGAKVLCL
Chain of ATPase family AAA domain-containing protein 5 (Homo sapiens) (Q96QE3 whole entry, looked up, the tested form may be a part): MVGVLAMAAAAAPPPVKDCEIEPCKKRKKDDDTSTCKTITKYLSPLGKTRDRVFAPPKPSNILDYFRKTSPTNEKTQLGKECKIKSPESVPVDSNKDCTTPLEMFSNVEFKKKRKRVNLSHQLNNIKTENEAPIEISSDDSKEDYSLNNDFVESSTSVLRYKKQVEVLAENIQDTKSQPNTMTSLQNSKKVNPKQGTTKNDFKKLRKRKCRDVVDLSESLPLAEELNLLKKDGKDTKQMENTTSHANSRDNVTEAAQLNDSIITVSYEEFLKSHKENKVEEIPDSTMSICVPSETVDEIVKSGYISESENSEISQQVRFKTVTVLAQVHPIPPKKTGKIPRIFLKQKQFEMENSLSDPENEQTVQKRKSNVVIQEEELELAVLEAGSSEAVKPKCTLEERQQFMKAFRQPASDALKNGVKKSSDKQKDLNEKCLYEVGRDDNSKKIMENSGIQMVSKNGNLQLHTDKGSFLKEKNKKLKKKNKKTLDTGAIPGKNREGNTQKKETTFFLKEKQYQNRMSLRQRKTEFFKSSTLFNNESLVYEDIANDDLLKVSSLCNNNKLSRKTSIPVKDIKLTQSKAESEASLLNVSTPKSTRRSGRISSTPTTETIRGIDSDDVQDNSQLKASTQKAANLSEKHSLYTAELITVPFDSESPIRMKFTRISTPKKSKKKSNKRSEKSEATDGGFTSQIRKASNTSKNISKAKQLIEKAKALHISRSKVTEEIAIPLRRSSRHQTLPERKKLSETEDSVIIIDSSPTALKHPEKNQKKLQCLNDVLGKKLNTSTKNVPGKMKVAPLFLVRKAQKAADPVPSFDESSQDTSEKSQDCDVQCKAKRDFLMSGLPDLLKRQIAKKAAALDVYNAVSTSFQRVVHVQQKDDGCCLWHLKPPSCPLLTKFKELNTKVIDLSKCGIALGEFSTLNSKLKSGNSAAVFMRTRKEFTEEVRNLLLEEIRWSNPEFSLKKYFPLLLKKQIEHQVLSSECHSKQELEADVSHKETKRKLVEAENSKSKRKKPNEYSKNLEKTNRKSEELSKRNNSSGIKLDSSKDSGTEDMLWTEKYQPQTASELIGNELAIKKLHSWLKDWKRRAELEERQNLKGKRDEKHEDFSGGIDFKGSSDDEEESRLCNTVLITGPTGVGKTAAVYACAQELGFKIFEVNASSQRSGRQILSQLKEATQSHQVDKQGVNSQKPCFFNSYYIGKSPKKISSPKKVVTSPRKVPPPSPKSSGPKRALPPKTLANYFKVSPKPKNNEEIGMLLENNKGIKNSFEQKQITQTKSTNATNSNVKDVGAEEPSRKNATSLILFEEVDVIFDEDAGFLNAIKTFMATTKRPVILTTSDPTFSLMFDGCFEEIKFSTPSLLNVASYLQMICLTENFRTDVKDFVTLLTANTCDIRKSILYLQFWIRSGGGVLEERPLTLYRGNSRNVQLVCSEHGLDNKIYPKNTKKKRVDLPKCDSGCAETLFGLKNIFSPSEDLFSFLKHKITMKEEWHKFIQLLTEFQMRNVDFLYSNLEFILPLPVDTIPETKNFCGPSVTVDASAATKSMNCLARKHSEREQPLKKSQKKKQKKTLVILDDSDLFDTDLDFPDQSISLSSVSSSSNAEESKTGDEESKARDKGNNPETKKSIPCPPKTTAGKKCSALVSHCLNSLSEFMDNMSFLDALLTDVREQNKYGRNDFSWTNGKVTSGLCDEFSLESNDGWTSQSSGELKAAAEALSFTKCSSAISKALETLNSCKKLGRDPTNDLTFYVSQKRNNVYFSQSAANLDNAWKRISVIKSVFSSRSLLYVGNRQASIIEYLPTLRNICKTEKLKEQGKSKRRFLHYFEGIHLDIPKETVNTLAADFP

For the compound `CCOC(=O)C12CC1/C(=N/O)c1ccccc1O2` (centres undefined), the result in experiment [1], in experiment [2] and in experiment [8] was inactive. Also, the Potency result in experiment [3], in [4], in experiment [5], in experiment [6], in experiment [7] and in [9] was “inactive” in each case. Besides, the Potency result in [10], in experiment [11], in experiment [12], in experiment [13], in experiment [14] and in experiment [15] was “inactive” in each case. Further, the Potency result in experiment [16] was “inactive”.

`COc1ccc(-c2ccc(N)[n+](CCCC(=O)O)n2)cc1`: the result in [1], in [2] and in experiment [8] was inactive. In addition, the Potency result in experiment [3], in experiment [4], in experiment [5], in [6], in experiment [7] and in experiment [17] was “inactive” each time. For the same compound, the Potency result in experiment [9], in experiment [10], in experiment [11], in [12], in experiment [13] and in experiment [14] was “inactive” in each case. Further, the Potency result in [15] and in experiment [16] was “inactive” each time. This compound yielded a viability change in experiment [17] of 1.33%.

Turning to `N=C(N)c1ccccc1`, the outcome in experiment [1], in experiment [2] and in experiment [8] was inactive. The Potency entry in [3], in [4], in experiment [5], in [6], in experiment [17] and in experiment [9] was “inactive” in each case. The Potency result in experiment [10], in experiment [11], in experiment [12], in experiment [13], in experiment [14] and in experiment [15] was “inactive” in each case. Besides, in experiment [18], the activation was 1.19% (inactive). The same compound returned a viability change in [17] of 6.8%.

As to `Oc1cc(O)c2c(c1)O[C@H](c1ccc(O)c(O)c1)[C@@H](O)C2`, the result in [1], in experiment [2] and in experiment [8] was inactive. Further, the Potency entry in [3], in experiment [4], in [5], in experiment [6], in experiment [7] and in experiment [9] was “inactive” each time. For the same compound, the Potency result in [10], in experiment [11], in [13], in experiment [14], in experiment [15] and in [16] was “inactive” in each case.

As to `CC(C)C[C@H](NC(=O)C1OC1C(=O)O)C(=O)NCCCCN=C(N)N` (some centres undefined), the result in [1] and in [2] was inactive. The Potency result in experiment [3], in experiment [4], in experiment [5], in experiment [6], in experiment [7] and in [9] was “inactive” in each case. Moreover, the Potency entry in experiment [10], in [11], in experiment [13] and in experiment [14] was “inactive” in each case. The activation in experiment [18] was 0% (inactive).

`CCN(CC)CCOC(=O)c1cc(Cl)c(N)cc1OC`: the result in experiment [1], in [2] and in experiment [8] was inactive. For the same compound, the Potency result in [3], in [4], in [5], in experiment [6], in [17] and in [9] was “inactive” throughout. The Potency entry in experiment [10], in experiment [11], in [12], in experiment [13], in [14] and in experiment [15] was “inactive” throughout. Besides, in experiment [16], the Potency entry was “inactive”. For the same compound, in experiment [18], the activation was 1.5% (inactive). The same compound gave a viability change in [17] of 2.46%.

`O=C(O)Cc1c[nH]c2ccc(O)cc12`: the result in experiment [1], in experiment [2] and in experiment [8] was inactive. The Potency entry in [3], in experiment [4], in [5], in [6], in experiment [17] and in experiment [9] was “inactive” throughout. Also, the Potency result in [10], in [11], in experiment [12], in experiment [13], in [14] and in experiment [16] was “inactive” in each case. Moreover, the activation in experiment [18] is -0.188% (inactive). The compound further showed a viability change in experiment [17] of 0.136%.
